Here are results for 88 compounds from PubChem BioAssay AID1851 (National Center for Advancing Translational Sciences (NCATS), 2009).

“And” between values parts separate entries of the source, which are not always exact repeats. Equal values may be shown once. About 5,700 (36%) of roughly 16,000 compounds were called active. Inconclusive results (about 24%) are left out. Calls come from the whole dose curve; as a rule, active = well fitted curve in the direction sought with a large enough effect; inconclusive = small, poorly fitted or top-dose-only effect, or effect the other way; inactive = no such curve, though single readings can be large or run the other way. The list shows a part of the results.
% is set by controls: 0 for no effect and ±100 for the full control effect.

Cytochrome P450 1A2 (Homo sapiens), sequence (P05177 whole entry, looked up): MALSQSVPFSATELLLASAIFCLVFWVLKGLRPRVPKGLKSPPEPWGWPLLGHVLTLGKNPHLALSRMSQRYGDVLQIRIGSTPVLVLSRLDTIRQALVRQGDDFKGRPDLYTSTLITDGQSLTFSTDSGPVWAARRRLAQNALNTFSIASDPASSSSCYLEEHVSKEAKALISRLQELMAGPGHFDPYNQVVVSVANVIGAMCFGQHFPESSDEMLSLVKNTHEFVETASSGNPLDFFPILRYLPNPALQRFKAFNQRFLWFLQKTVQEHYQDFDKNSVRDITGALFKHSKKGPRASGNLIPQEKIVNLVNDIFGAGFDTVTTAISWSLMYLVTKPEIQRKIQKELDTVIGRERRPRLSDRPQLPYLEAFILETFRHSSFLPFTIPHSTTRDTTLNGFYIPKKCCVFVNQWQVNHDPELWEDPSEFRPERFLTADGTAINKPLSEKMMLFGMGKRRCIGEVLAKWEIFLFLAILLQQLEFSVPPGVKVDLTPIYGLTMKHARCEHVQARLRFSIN

The assay has as its target Cytochrome P450 1A2 (Homo sapiens) (UniProt P05177). Description: Cytochrome panel assay with activity outcomes. As to conditions: recombinant CYP, pro-luciferin dealkylation, luminescence, p450-cyp1a2; series mostly up to 57.1 µM; activity, negative = inhibition: at the top concentration.
Take `O=C(O)c1nn(-c2ccccc2)ccc1=O`: the “activity, negative = inhibition” value was -8.64% (inactive).
In the case of `CCN1C(=O)[C@H]2[C@H]3[C@H](O)[C@H](O)C/C(=N/OC[C@@H](O)[C@H]4O[C@H]5OC(C)(C)O[C@H]5[C@@H]4O)[C@@H]3CC[C@@H]2C1=O`, the activity, negative = inhibition is -1.85% [at 11.4 µM] (inactive).
`COC(=O)C/C=C\[C@@H](C)[C@@H](/C=N\OC[C@@H]1O[C@H](c2ccccc2)C=C[C@@H]1Oc1ccc(OC)cc1)NS(=O)(=O)c1ccc(C)cc1`: the activity, negative = inhibition is -1.03% [at 11.4 µM] (inactive).
Turning to `O=[N+]([O-])c1cccc(-c2nc(-c3ccccc3)c(-c3cccs3)[nH]2)c1`, the AC50 is 2.51 µM (active).
Consider `O=C(Nc1ccccc1C(=O)NCCc1ccccc1)c1ccco1`, for which the AC50 is 5.01 µM (active).
With `C=Cc1c(C)c2cc3[nH]c(cc4nc(cc5nc(cc1[nH]2)C(C)=C5CCC(=O)O)C(CCC(=O)O)=C4C)c(C)c3C=C`, the AC50 was 6.31 µM (active).
For `CNc1nc(-c2ccccc2C(F)(F)F)nc2ccccc12`, the AC50 was 0.251 µM (active).
Consider `COc1ccc(-c2nc3cnc(Oc4cccc(Cl)c4)nc3n(C[C@H]3CCCO3)c2=O)cc1`, for which the AC50 was 5.01 µM (active).
`COc1cc(OC)cc(C(=O)NC(=S)NCCc2ccccc2)c1`: the AC50 was 1.26 µM (active).
Turning to `CCCCOC(=O)NS(=O)(=O)c1sc(CC(C)C)cc1-c1ccc(Cn2c(CC)nc3c(C)cc(C)nc32)cc1`, the AC50 is 31.6 µM (active).
With `CC(C)(CS)C(=O)N1CCC[C@H]1C(=O)O`, the activity, negative = inhibition was 10.1% [at 25.6 µM] (inactive).
Turning to `O=C(COc1ccccc1-c1ccccc1)N/N=C/c1cccc2ccccc12`, the AC50 was 0.794 µM (active).
In the case of `O=C1CCCc2ccccc2N1Cc1cccc(Cl)c1`, the AC50 is 12.6 µM (active).
Consider `O=C(O)C1CCN(c2ncnc3ccc(-c4ccccc4C(F)(F)F)cc23)CC1`, for which the “activity, negative = inhibition” value was -19.1% (inactive).
For `CC(=O)c1nnn(-c2nc(N)nc(N(c3ccccc3)c3ccccc3)n2)c1C`, the AC50 is 22.4 µM (active).
For the compound `Cc1ccc(C)c(NC(=O)C2C3CCCC2C3c2ccccc2)c1` (stereo not drawn), the “activity, negative = inhibition” value is -4.69% (inactive).
On to `CCOC(=O)C1CCCN(C(=O)CCn2nc(-c3ccccc3)ccc2=O)C1` (stereo not drawn), for which the “activity, negative = inhibition” value is -23.4% (inactive).
Consider `NC(=S)Nc1ccc(Oc2ccc(NC(N)=S)cc2)cc1`, for which the “activity, negative = inhibition” value is 4.24% (inactive).
As to `CCNc1ncc2nc(-c3cn(C)c4ccccc34)c(=O)n(CCC#N)c2n1`, the AC50 was 5.01 µM (active).
The same measure, in the same setting: the result for `CN1CCN(c2nc(-c3ccccc3C(F)(F)F)nc3ccccc23)CC1` reads 10 µM (active).
As for `Cc1cc(N)n(-c2ccc3ccccc3c2)n1`, the AC50 is 2 µM (active).
The same measure, in the same setting: in the case of `C/C(=N/NS(=O)(=O)c1ccc(C)cc1)c1cccc(NC(=O)c2cccc(Cl)c2)c1` it was 14.1 µM (active); in that of `Cc1noc(C)c1-c1cc(NC2CC2)ncn1`, 0.316 µM (active).
Consider `COC(=O)CN(c1ccc(OC)cc1)S(=O)(=O)c1c(C)noc1C`, for which the “activity, negative = inhibition” value was -12.5% (inactive).
For the compound `Cc1cc(C)c(/C=C2/C(=O)Nc3ccccc32)[nH]1`, the AC50 is 0.794 µM (active).
Take `Cc1cn([C@H]2C[C@H](O)[C@@H](COC(N)=O)O2)c(=O)[nH]c1=O`: the activity, negative = inhibition was -14.6% [at 2.29 µM] (inactive).
On the same count and under the same terms, in the case of `O=C(O)c1ccc(CNCc2ccccc2)cc1` it was -10.8% [at 11.4 µM] (inactive); in that of `N[C@H](C(=O)O)c1ccc(C(=O)O)c(O)c1`, -0.752% (inactive).
Still for that read-out and setting: in the case of `O=S(=O)(NCc1cccnc1)c1ccc(Cl)nc1` it was -6.12% (inactive).
For the compound `CCOc1ccccc1NC(=O)CN1CCC(NC(=O)c2ccccc2)CC1`, the “activity, negative = inhibition” value is -24.7% (inactive).
Take `Clc1ccc2oc(-c3cccnc3)nc2c1`: the AC50 was 1.41 µM (active).
Consider `O=S1(=O)N[C@H]2CC[C@@H]3NS(=O)(=O)N[C@H]4CC[C@H](N1)N4S(=O)(=O)N23`, for which the activity, negative = inhibition is 2.05% [at 11.4 µM] (inactive).
With `Cc1ccc(NCCC(=O)c2ccc(Cl)cc2)cc1C`, the AC50 was 0.631 µM (active).
Take `Cn1cccc1C(=O)N1CCC2(CCN(C(=O)Nc3cccc(F)c3)CC2)CC1`: the “activity, negative = inhibition” value is -10.7% (inactive).
`COC(=O)N1CCC2(CCCN(c3ccc(-c4ccccc4)cc3)C2)CC1`: the AC50 was 20 µM (active).
Regarding `CCOc1ccc(CCNC(=O)C2CC(=O)N(C3CCCC3)C2)cc1OCC` (stereo not drawn), the AC50 is 10 µM (active).
`COC(=O)[C@H](CCSC)NC(=O)C/C=C\[C@@H](C)CO`: the “activity, negative = inhibition” value is 2.44% [at 11.4 µM] (inactive).
With `CCc1cc2c(c(CC)n1)CCC(=O)N2Cc1ccc(-c2ccccc2-c2nn[nH]n2)cc1`, the “activity, negative = inhibition” value was -18.6% (inactive).
On the same count and under the same terms, in the case of `COc1ccc(O[C@H]2C=C[C@@H](c3ccccc3)O[C@@H]2CON=C(C)C)cc1` it was -2.27% [at 11.4 µM] (inactive); in that of `N[C@@H](Cc1ccccc1)C(=O)O`, -14% [at 11.4 µM] (inactive).
Regarding `COc1cccc(-c2ccc3ncnc(NCCNC(C)=O)c3c2)c1`, the AC50 is 3.16 µM (active).
For the compound `CCCCC[C@H](O)c1cccc(OCc2ccc3ccccc3n2)c1`, the AC50 was 0.794 µM (active).
Regarding `COc1ccc(CNc2ncncc2-c2ccc(C(=O)N(C)C)cc2)c(OC)c1`, the AC50 was 15.8 µM (active).
Regarding `C[C@@H]1CCCN(C[C@@H](O)CN2CCCc3ccccc32)C1`, the activity, negative = inhibition is -10.7% [at 11.4 µM] (inactive).
For `CC(=O)c1c(C(C)=O)c(C)n(NC(=O)c2ccncc2)c1C`, the “activity, negative = inhibition” value was 8.59% (inactive).
For the compound `COc1ccc(-c2nc3cnc(Nc4cccc(OC)c4)nc3n(Cc3cccs3)c2=O)cc1`, the “activity, negative = inhibition” value is -12.7% (inactive).
With `O=C(NCc1ccccc1)c1sc(=S)n2c1[nH]c(=O)c1ccccc12`, the AC50 was 8.91 µM (active).
Regarding `Cc1ccc(S(=O)(=O)N2CCN(Cc3ccccc3C(F)(F)F)CC2)cc1`, the “activity, negative = inhibition” value was -21.7% (inactive).
For the compound `Cc1nn(C)c(C(=O)NNC(=S)Nc2ccc(Cl)cc2)c1[N+](=O)[O-]`, the “activity, negative = inhibition” value was -6.63% (inactive).
Regarding `CC(=O)c1cccc(NS(=O)(=O)c2ccc(N/C=C\C(=O)c3ccc(F)cc3)cc2)c1`, the AC50 was 10 µM (active).
As for `C=CCSc1ccsc1C(=O)O`, the “activity, negative = inhibition” value was 4% (inactive).
For the compound `Cc1cc(=O)oc(C)c1C(=O)NCc1cccnc1`, the AC50 is 4.47 µM (active).
As to `O=c1cnc2cnc(Nc3ccccc3)nc2n1Cc1ccc(F)cc1`, the AC50 is 1 µM (active).
As for `Cc1c(N(C)CS(=O)(=O)O)c(=O)n(-c2ccccc2)n1C`, the “activity, negative = inhibition” value is -11.4% [at 25.6 µM] (inactive).
Turning to `CN1CC[C@@]2(CCCN(C(=O)c3cc(C(F)(F)F)cc(C(F)(F)F)c3)C2)C1`, the “activity, negative = inhibition” value was -5.26% (inactive).
For `O=C(NCCCN1CCc2ccccc2C1)C1CCN(S(=O)(=O)N2CCCC2)CC1`, the “activity, negative = inhibition” value was 3.7% (inactive).
Turning to `Cc1c(NC(=O)C2CCN(S(=O)(=O)c3ccc(Cl)cc3)CC2)c(=O)n(-c2ccccc2)n1C`, the “activity, negative = inhibition” value was 15.2% (inactive).
Take `COc1cccc(Cn2c(=O)c(CCc3ccccc3)nc3cnc(N(C)C)nc32)c1`: the AC50 was 15.8 µM (active).
As to `COc1cc(C(=O)N2CCC(NC(=O)C(Cc3ccc(C(C)C)cc3)NC(C)=O)CC2)cc(OC)c1OC` (stereo not drawn), the “activity, negative = inhibition” value was -25.5% (inactive).
Turning to `N#CCCn1c(=O)cnc2cnc(OCc3ccccc3)nc21`, the AC50 was 12.6 µM (active).
Regarding `C=CCOC(=O)/C(=C\c1cccc2ccccc12)NC(=O)c1ccccc1`, the AC50 was 7.08 µM (active).
The same measure, in the same setting: the result for `CC(C)(C)Cn1nc(-c2ccc(Cl)cc2)c2c(N)ncnc21` reads 0.158 µM (active).
`Cc1ccc2nc(Cc3ccc(N)cc3)[nH]c2c1`: the AC50 is 3.98 µM (active).
As to `O=C(CCc1nc2ccccc2c(=O)[nH]1)OCC(=O)N1CCN(S(=O)(=O)c2ccccc2)CC1`, the “activity, negative = inhibition” value is -26.8% (inactive).
Turning to `O=C(c1cnccn1)N1CCC2(CCN(Cc3nccs3)CC2)CC1`, the “activity, negative = inhibition” value was -8.84% (inactive).
As to `CC1(C)O[C@H]2O[C@@H]([C@H](O)CON3C(=O)c4ccccc4C3=O)[C@H](O)[C@H]2O1`, the “activity, negative = inhibition” value was -10.7% [at 11.4 µM] (inactive).
On the same count and under the same terms, in the case of `COc1ccc(NC(=O)CSc2nnc(C3CC3)n2-c2ccccc2)cc1` it was -16.2% (inactive).
For the compound `CC1(C)O[C@@H]2C[C@H]3[C@H]4C[C@H](F)C5=CC(=O)C=C[C@@]5(C)[C@@H]4[C@H](O)C[C@]3(C)[C@]2(C(=O)CO)O1`, the activity, negative = inhibition was -10.8% [at 25.6 µM] (inactive).
As to `CN(C)CCCN1c2ccccc2Sc2ccc(C(F)(F)F)cc21`, the AC50 is 1.58 µM (active) and 794 nM (active).
For the compound `Cn1c(=O)c2[nH]c(COCc3nc4c([nH]3)c(=O)n(C)c(=O)n4C)nc2n(C)c1=O`, the activity, negative = inhibition is 4.47% [at 2.29 µM] (inactive).
For the compound `CCC1C(=O)N=C(SCC(=O)Nc2ccc(C(=O)OC)cc2)NC1=O` (stereo not drawn), the AC50 was 15.8 µM (active).
For `CN(C)c1ncc2nc(CCc3ccccc3)c(=O)n(CCc3ccccc3)c2n1`, the AC50 is 6.31 µM (active).
Consider `CC(=O)N1CCC[C@@]2(CCN(Cc3ccccc3)C2)C1`, for which the “activity, negative = inhibition” value is 7.35% (inactive).
`CN(C)c1ccc(NC(=O)c2cccc(N3C(=O)C4C5C=CC(C5)C4C3=O)c2)cc1` (stereo not drawn): the AC50 was 2 µM (active).
Turning to `CCOc1cc(C#N)c(NC(=O)c2cccnc2)cc1OCC`, the AC50 is 20 µM (active).
As for `COc1ccccc1NS(=O)(=O)c1cccc(C(=O)OCC(=O)Nc2cc(C)on2)c1`, the AC50 is 14.1 µM (active).
On to `COc1ccccc1-c1nccc(NCc2cccnc2)n1`, for which the AC50 was 0.2 µM (active).
In the case of `CCOC(=O)c1c(-c2ccccc2)nc2c(C)cccn12`, the AC50 is 0.708 µM (active).
For the compound `CCn1c(CNC(=O)COc2ccc(C(C)C)cc2)nnc1SCC(=O)Nc1cc(F)ccc1C`, the “activity, negative = inhibition” value was -7% (inactive).
`CC(C)OC(=O)CN1CCN(C2c3ccccc3-c3ccccc32)CC1`: the AC50 is 12.6 µM (active).
With `Cc1cc(C)c(NC(=O)CS(=O)CC(=O)NCCCc2ccccc2)c(C)c1` (stereo not drawn), the “activity, negative = inhibition” value was 0.118% (inactive).
As to `CN(C)c1cc(-c2cccc(NS(C)(=O)=O)c2)ncn1`, the half-maximal activity concentration (AC50) was 1.26 µM (active).
As for `Cc1cc(N)ccc1NC(=O)c1ccccc1`, the AC50 was 3.16 µM (active).
As for `Cc1ccc(C(=O)C(OC(=O)CNS(=O)(=O)c2ccccc2)c2ccccc2)cc1` (stereo not drawn), the “activity, negative = inhibition” value is -20.7% (inactive).
`O=[N+]([O-])c1ccc(S(=O)(=O)Cc2ccccc2)c2nonc12`: the activity, negative = inhibition was -5.25% [at 2.29 µM] (inactive).
As to `COc1cc([N+](=O)[O-])ccc1NC(=O)CCCOc1cccc(C)c1`, the AC50 was 7.94 µM (active).
With `O=C(Nc1ccc(Cl)cc1)NC1CCCCC1`, the “activity, negative = inhibition” value was -20.7% (inactive).
For `CCCCN1CCC(CCC(=O)c2cc(Cl)c(N)cc2OC)CC1`, the “activity, negative = inhibition” value was -39% (inactive).

As a reminder, the AC50 is the concentration at which the activity in the assay is half-maximal.
